Only some compounds are listed: those with a hit (about 6.2% of all), similar ones and a draw of the others.
S2 tox: reduces viability in counter-screen for ATXN expression inhibitors | S2 cells (HEK-293 line with an ATXN2-luciferase reporter) viability, CellTiter-Fluor protease fluorescence, 24 h | Potency, µM (titrated, usually from 56.7 µM), actives largely listed as cytotoxic | 400,000 compounds, 0.49% hits | AID 651635; also: nearly all actives have a fitted effect of over 40% in size
KB-V1 cytotox: kills drug-selected multidrug resistant KB-V1 cells; KB-V1 MDR cells viability, CellTiter-Glo, 72 h; Potency, µM (top dose mostly 46.1 µM), hits mostly cytotoxic; 400,000 compounds, 3.4% hits; AID 1347076; also: nearly all actives have a fitted effect of over 60% in size
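Following 72 h at 37 degrees C with compound, KB-V1 cell viability was read by CellTiter-Glo luminescence, medium being phenol-red-free DMEM plus 10% FBS; concentration-response parameters came from normalized, curve-fitted qHTS data.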
HT1080NT lethal: kills 2HG-producing HT-1080-NT fibrosarcoma cells | HT-1080-NT fibrosarcoma viability, CellTiter-Glo ATP luminescence, 48 h | Potency, µM (doses to about 46.1 µM), most hits filed as cytotoxic | 360,000 compounds, 1.6% hits;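 also: NT is the 2HG producing partner of a matched IDH1 knockdown line; nearly all actives have a fitted effect of over 55% in size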
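Viability by CellTiter-Glo luminescence after 48 h compound exposure at 37C of HT-1080-NT cells (750/well, RPMI, 5% FBS). % activity scaled between DMSO wells and medium-only wells, then curve-fitted and categorized by curve class.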
KB-3-1 tox: kills parental KB-3-1 adenocarcinoma cells; KB-3-1 viability, CellTiter-Glo ATP luminescence, 72 h; Potency, µM (titrated, usually from 46.1 µM), hits mostly cytotoxic; 400,000 compounds, 1.4% hits; AID 1347075; also: nearly all actives have a fitted effect of over 60% in size
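Using CellTiter-Glo luminescence, growth of non-resistant KB-3-1 adenocarcinoma cells is assessed 72 h after pin-tool compound addition at 37 °C. Normalized responses across the concentration series yield fitted curves.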
ATXN2 expr inh: ATXN2 expression inhibition; HEK-293 ATXN2-luciferase reporter, luminescence, 24 h; Potency, µM (series often up to 57 µM), hits mostly inhibitors; 360,000 compounds, 0.72% hits; AID 1745845; also: nearly all actives have a fitted effect of over 55% in size
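qHTS (up to 57 uM final) was run with 24 h compound exposure of reporter cells at 37 °C. Each well was multiplexed: SteadyGlo luminescence measured ATXN2-luciferase expression after a fluorogenic Gly-Phe-AFC viability readout (25 uM final).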
HT1080 IDH1KD tx: toxicity to HT-1080 IDH1 knockdown cells (counter line) | HT-1080 IDH1 knockdown viability, ATP luminescence, 48 h | Potency, µM (series often up to 46.1 µM), hits mostly cytotoxic | 360,000 compounds, 2% hits
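In this qHTS, HT-1080 cells depleted of IDH1 are exposed for 48 h at 37 °C to compound titrations. Toxicity is scored from CellTiter-Glo luminescence, with DMSO as full viability and medium alone as none.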
Hits are given with their value; – = inactive; ? = inconclusive; · = no result given; [ ] = remark or other dose. Calls follow the shape of the dose curve; as a rule, active = well fitted curve in the direction sought with a large enough effect; inconclusive = small, poorly fitted or top-dose-only effect, or another doubt; inactive = no such curve, though single readings can be large; an effect the other way counts as inactive or inconclusive.

SMILES	S2 tox	KB-V1 cytotox	HT1080NT lethal	KB-3-1 tox	ATXN2 expr inh	HT1080 IDH1KD tx
O=C(Oc1cc(=O)oc2ccccc12)c1ccccc1	–	–	16.4µM	5.17µM	–	16.4µM
O=C(c1[nH]c(C(F)(F)F)nc1-c1ccccc1)N1CCN(c2ccccc2)CC1	–	?	?	6.51µM	–	2.06µM
CN(CC(=O)NCc1ccccc1)CC(=O)Nc1ccc(Cl)c(C(F)(F)F)c1	–	?	–	–	–	–
Cn1nnnc1SCC1=C(C(=O)O)N2C(=O)[C@@H](NC(=O)[C@H](OC=O)c3ccccc3)[C@H]2SC1	–	·	·	·	·	·
CC(C)C[C@@H](C=O)NC(=O)[C@H](CC(C)C)NC(=O)[C@H](CC(C)C)NC(=O)OCc1ccccc1	·	·	·	·	1.1µM	·
COc1ccc(C(=S)N2CCN(c3cccc(Cl)c3)CC2)c(OC)c1	–	–	?	6.5µM	?	?
Oc1cccc2[nH]ccc12	–	·	·	·	–	·
Cn1c2ccccc2c2nnc(SCCOc3ccccc3)nc21	·	–	·	?	·	·
CC(=O)N1N=C(c2ccc3nccnc3c2)CC1c1ccccc1 (centres undefined)	–	–	–	–	–	–
CCOC(=O)C1(CCCc2ccccc2)CCN(Cc2cn(CC)nc2C)CC1	–	–	?	21µM	–	?
COc1ccccc1OCC(=O)Nc1cc(Cl)ccc1N1CCCCC1	–	14.6µM	–	–	–	–
O=C(NNC1=C(C(=O)C(F)(F)F)CCC1)c1ccc(Cl)cc1	?	–	?	–	?	7.9µM
Cc1cc(C)cc(N2CC(c3nnc(NC(=O)c4ccco4)s3)CC2=O)c1 (centres undefined)	–	–	·	–	–	·
O=C(COc1cccc2cccnc12)Nc1cccc(S(=O)(=O)N2CCCC2)c1	–	?	–	–	–	–
CCOC(=O)N1CC=C2C(C#N)=C(N)C(C#N)(C#N)[C@H](c3ccc(OCC)c(OCC)c3)[C@H]2C1	–	8.2µM	–	–	–	?
Cc1ccc(-c2ccccc2NC(=O)CCl)o1	–	–	–	–	–	–[9.24 µM]
CCOC(=O)c1sc(=S)n(C)c1NC(=O)c1ccc(C(C)(C)C)cc1	?	?	?	?	–	16µM
Clc1ccc(-n2cccc2CN2CCOc3ccc(CN4CCOCC4)cc3C2)nc1	–	·	·	·	·	·
Cc1cccc(N(Cc2ccccc2)C(=O)c2ccc(F)c(S(=O)(=O)N3CCOCC3)c2)c1	?	–	–	–	–	–
COc1ccc(NC(=O)c2ccc3ccccc3c2)cc1NS(=O)(=O)c1ccc(F)cc1	–	21µM	–	–	–	–
COc1ccc(/C=C2\SC(=O)N=C2N)cc1OC	–	–	–	–	·	–
Cc1ccc(CNc2nc(NCC3CC3)nc3ccsc23)c(C)c1	·	?	14.6µM	–	–	16.4µM
NS(=O)(=O)c1ccc(N2N=C(c3ccccc3)CC2c2cccc(F)c2)cc1 (centres undefined)	–	?	–	?	–	–
Cn1c(=O)c2c(nc(Br)n2Cc2ccc3ccccc3c2)n(C)c1=O	–	2.6µM	?	7.3µM	–	–
CCOc1cc(C(=O)OCc2cc(=O)n3nc(CC)sc3n2)cc(OCC)c1OCC	–	–	·	–	–	·
SMILES	S2 tox	KB-V1 cytotox	HT1080NT lethal	KB-3-1 tox	ATXN2 expr inh	HT1080 IDH1KD tx
CCc1sc(C(=O)NCc2cc(C)n(C)n2)cc1Br	–	–	?	–	–	16µM
CC(C)c1ccc2oc(-c3cccc(NC(=O)c4ccc5c(c4)OCCO5)c3)nc2c1	–	–	·	–	–	·
Oc1ccccc1N1CCN(c2ncnc3scc(-c4ccc(F)cc4)c23)CC1	–	–	?	–	–	?
CC(=O)Oc1cc2c(cc1Cl)C1(CC(c3ccccc3Cl)O2)CC(C)(C)NC(=S)N1 (centres undefined)	?	?	16.4µM	–	?	23.1µM
Cc1sc2nc(CN3CCOCC3)nc(NCCc3ccccc3)c2c1C	–	8.2µM	–	–	–	–
CCc1ccc(-n2c(C)nnc2SCc2nc(-c3ccc(OC)cc3)no2)cc1	?	–	·	–	?	·
CCCN1CCCc2cc(CN(CCCN3CCOCC3)C(=O)Nc3ccc(CC)cc3)ccc21	?	–	·	–	?	·
Cc1cc(C)c2c(=N)c3ccccc3n(CCCCCCCCn3c4ccccc4c(=N)c4c(C)cc(C)nc43)c2n1	?	–	–	?	28µM	?
Cc1cccc(-c2noc(-c3ccc4c(c3)OCO4)n2)c1	·	?	–	–	–	–
O=C(NC1CCCC1)C(c1ccc(F)cc1)N(Cc1ccc(F)cc1)C(=O)c1ccn[nH]1 (centres undefined)	–	–	–	?	–	–
COc1ccc(-c2[nH]c3ccccc3c2SCCNC(=O)c2ccccc2)cc1	?	–	?	20.6µM	?	?
CC(C)=CCn1c2ccc(NC(=O)NCc3ccc(F)cc3)cc2c(=O)n1C	?	–	?	4.6µM	–	2.3µM
Cc1nn(-c2ccccc2)c2c1N(CCCC(=O)NCc1ccc(Cl)cc1)C(=O)CS2	?	–	·	–	–	·
COc1ccc(-c2cc(=O)oc3c(C)c(O)c(CN(C)C)cc23)cc1	·	2.3µM	–	–	–	–
CCn1c2ccccc2c2cc(/C=N/O)ccc21	–	12µM	–	–	·	–
COc1ccccc1-c1c(C)c(C)nc(N)c1C#N	–	–	–	–	–	–
O=C(/C=C/c1ccccc1Cl)NCCc1ccccc1	–	16.4µM	–	–	–	–
CCOc1ccc(OCC)c(NC(=O)c2cnc(SC)nc2-c2ccccc2)c1	–	?	·	–	–	·
CCOc1ccc2c(c1)OC(c1ccc(OC)cc1)(C(F)(F)F)NC2=O (centres undefined)	?	5.2µM	?	5.2µM	–	4.6µM
CC(C)c1ccc(CC(=O)N2CCC2(C)C(=O)Nc2ccc3c(c2)OCO3)cc1 (centres undefined)	–	21µM	–	?	–	?
CCOC(=O)Cn1nc(Cc2ccccc2)c2ccccc2c1=O	–	–	–	–	–	–
COc1cc(N2CCCC2)c(OC)cc1/C=C(/C#N)c1cccc(F)c1	–	16.4µM	–	?	–	–
COc1ccc(S(=O)(=O)N2CCCC2CNC(=O)C(=O)Nc2ccc(F)cc2)cc1 (centres undefined)	–	–	–	–	–	–
O=C(c1csc(Nc2ccccc2Cl)n1)N1CCCC1	–	21µM	–	–	–	–
Cc1sc2ncnc(NCCN3CCOCC3)c2c1C	–	16.4µM	–	–	–	–
Cc1ccc(CN2CCC(=O)N(Cc3ccccn3)CC2)c(C)c1	–	·	·	·	·	·
CCN1CCc2nc3sc(C(=O)c4ccccc4)c(N)c3cc2C1	?	?	·	8.2µM	–	·
